NF-kB expr up = NF-kB expression increase, human neuronal cells; AID 1239; NF-kB reporter expression; hits give high values; actives 1.6% (n = 190,000); fold change at 12.5 µM; in the data active = fold change above about 3.3
STAT1 activator = activators of IFN-gamma induced STAT1 signaling | NIH 3T3 STAT1-luciferase reporter, luminescence; 100% = IFN-gamma alone, no compound | activation (% of control), % at 5.5 µM | actives 2.6% (n = 200,000);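 active = activation above the screen-wide mean activation plus 3 SD, cut at about 130% in these data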
APP transl inh = APP translation inhibition; SH-SY5Y APP 5'UTR-luciferase reporter, luminescence; inhibition, % at 2 µM; actives 0.82% (n = 190,000); AID 1285;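 active = inhibition above a set limit, derived from the sample mean plus 3 SD, cut at about 45% in these data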
Hsp70 activator = switches on Hsp70 transcription. HeLa Hsp70 promoter luciferase reporter, luminescence; scaled: vehicle 0, proteasome-inhibitor control 100%. activation, % at 10 µM. actives 0.04% (n = 200,000). AID 1203;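 active = activation above the mean across all tested compounds plus 3 SD, cutoff set per campaign, cut at about 5.5% in these data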
Wee1 stabilizer = blocks degradation of human Wee1 kinase; HeLa Luc-Wee1K328M stability, luciferase luminescence; 100% = proteasome inhibitor MG132 effect; reporter increase, % at 5 µM; actives 1.2% (n = 220,000); AID 1321;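 active = activation above the mean of all tested compounds plus 3 SD, set per screening run, cut at about 8.8% in these data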;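 also: cells exposed to compound for 20 h before luminescence read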
Target sequence (P30291 whole entry K328M): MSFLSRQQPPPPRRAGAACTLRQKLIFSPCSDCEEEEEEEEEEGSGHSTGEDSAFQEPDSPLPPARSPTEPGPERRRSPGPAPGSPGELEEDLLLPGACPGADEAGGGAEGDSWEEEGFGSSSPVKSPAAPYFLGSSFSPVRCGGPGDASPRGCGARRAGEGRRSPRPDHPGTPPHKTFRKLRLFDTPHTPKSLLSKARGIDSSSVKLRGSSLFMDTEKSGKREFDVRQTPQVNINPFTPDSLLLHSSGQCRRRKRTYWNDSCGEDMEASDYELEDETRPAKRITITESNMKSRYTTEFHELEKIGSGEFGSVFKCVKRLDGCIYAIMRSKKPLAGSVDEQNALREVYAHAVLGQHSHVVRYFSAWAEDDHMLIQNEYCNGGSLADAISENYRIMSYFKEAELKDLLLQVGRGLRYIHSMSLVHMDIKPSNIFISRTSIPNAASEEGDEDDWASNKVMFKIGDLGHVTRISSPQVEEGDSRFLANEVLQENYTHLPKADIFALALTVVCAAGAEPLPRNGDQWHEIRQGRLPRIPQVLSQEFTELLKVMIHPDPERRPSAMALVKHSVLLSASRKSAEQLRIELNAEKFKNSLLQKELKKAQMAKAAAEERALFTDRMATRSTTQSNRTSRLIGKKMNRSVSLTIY
APP 5'UTR act = activates APP 5'UTR luciferase reporter; actives 1% (n = 190,000); AID 1276; SH-SY5Y APP 5'UTR luciferase reporter, luminescence; zero percent = DMSO vehicle wells; activation, % at 2 µM;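 active = activation above a set limit, based on mean plus 3 SD of controls, cut at about 140% in these data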
Each line names hits and unclear results; the compound was inactive in the other large screens. Most compounds without a hit are left out; they make up all but 4.8% or so of the library.

Cc1ccc(Nc2nc(=O)c3cccnc3s2)cc1	NF-kB expr up 4.3, STAT1 activator 137
CS(=O)(=O)N1CCN(c2ccccc2NC(=O)Cc2ccccc2)CC1	none
Cc1ccc(N=Nc2c(=O)[nH]n3c(C)cc(C)nc23)cc1	Wee1 stabilizer 10.8
Cc1ccc(NC(=O)Cn2c(=O)n(CCCC(=O)NCc3ccco3)c(=O)c3ccccc32)cc1	none
O=C(O)Cc1ccc2sc(-c3ccccc3)nc2c1	none
O=C(NCc1ccc(F)cc1)C1CCC(CNc2c(N3CCCCC3)c(=O)c2=O)CC1 (configuration not stated)	none (no result: NF-kB expr up, STAT1 activator, APP transl inh, Hsp70 activator, APP 5'UTR act)
Cc1ccc(C(=O)N/N=C2\CCc3ccccc32)c(C)c1	NF-kB expr up 5.7, STAT1 activator 149
Oc1cccc2ccc(/C=C/c3cccs3)nc12	APP 5'UTR act 148.1
CC(C)(C)c1ccc(C(=O)Nc2nonc2-c2nc3ccccc3[nH]2)cc1	none
COCCNC(=O)c1cc2sc3ccccc3c2s1	STAT1 activator 136.8
CC(=O)NS(=O)(=O)c1ccc(NC(=O)COc2ccc(C(=O)c3ccccc3)cc2)cc1	Wee1 stabilizer 10.4
O=C(NCCCNC(=O)c1cccs1)c1cccs1	none
CCC(=O)Nc1ccc(/C(C)=N\NC(=O)c2ccc(C)s2)cc1	none
COC(=O)COc1ccc(C)cc1-n1nc2ccccc2n1	none
CCCn1nc2cc(C(=O)NCc3ccccc3OC)ccc2c1OCC	none
CC(=O)Nc1ccc(SCC(=O)c2cc(C)n(-c3ccccc3)c2C)cc1	STAT1 activator 140.9
CCCCNC(=O)N(C)c1nc2ccccc2s1	STAT1 activator 133.0
Cc1cccc(C)c1NC(=O)CSc1cc(C(=O)c2nccn2C)c2ccccc2n1	none
O=C(NCC1CCCO1)c1ccccc1NC(=O)c1cccc2ccccc12 (configuration not stated)	none
Cc1ccc(NC(=O)Cn2nnc3ccccc32)cc1	Wee1 stabilizer 10
CC(C)(C)c1ccc(Cn2nc(CC(=O)O)c3ccccc3c2=O)cc1	none
O=C(O)CCC(=O)N1CCCC1	Wee1 stabilizer 9.9
Nc1c(C(=O)Nc2nc3ccccc3s2)sc2nc(-c3cccs3)ccc12	STAT1 activator 140.4
O=[N+]([O-])c1cc(S(=O)(=O)Nc2ccccc2)ccc1NCc1cccnc1	none
CCCCCOC(=O)NCC(O)c1ccccc1 (configuration not stated)	STAT1 activator 144.3
CCOC(=O)C1=C(C)N=c2s/c(=C/c3ccccc3)c(=O)n2C1c1ccc(OC)c(OC)c1 (configuration not stated)	none
CC1=CC(=C2C(=O)c3ccccc3C2=O)C=C(C)O1	none
CSc1ccc(/C=C/c2ccc3cccc(O)c3n2)cc1	NF-kB expr up 6.17, APP 5'UTR act 172.6
COc1ccc(-c2cc(C(=O)NN)[nH]n2)cc1	APP transl inh 84.2
CCCN1C=CC(=C2C(=O)c3ccccc3C2=O)C=C1	APP transl inh 81.0
NC(=S)Nc1nc2ccccc2s1	STAT1 activator 134.2
COC(=O)c1sc(NC(=S)NC(=O)c2ccccc2F)nc1C	STAT1 activator 129
NS(=O)(=O)c1ccc(NC(=O)/C=C/c2ccccc2[N+](=O)[O-])cc1	none
Cc1nc(N)sc1N=Nc1ccc(F)cc1	STAT1 activator 136.5
ClCc1csc(N/N=C/c2cccs2)n1	none (no result: NF-kB expr up, STAT1 activator, APP transl inh, Hsp70 activator, APP 5'UTR act)
Cc1cc(C)n2[nH]c(=O)c(N=Nc3ccc(S(N)(=O)=O)cc3)c2n1	none
CCN(CC)S(=O)(=O)c1cccc(C(=O)N/N=C/c2cccc(O)c2O)c1	APP transl inh 50.0
COc1ccc(C(=O)O)cc1NC(=S)NC(=O)c1ccc(-c2ccc(Cl)cc2)o1	none
Clc1ccc(-c2cc3ccccc3[nH]2)cc1	STAT1 activator 130.9
Cn1c(C(=O)NC2CCCCC2)cc2sccc21	STAT1 activator 137

Bioassay records as filed in PubChem.
